D1 antagonist: antagonists of human D1 dopamine receptor | P21728 | HEK293 TREx D1 cells, calcium flux, dopamine EC80; active compounds read low | activity change, negative = inhibition, % at 10 µM | 360,000 tested, 3.2% active | AID 504652; in the data active = activity change below about -30%
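Tetracycline-induced HEK293 T-REx cells with force-coupled D1 receptor were loaded with a no-wash calcium dye. Compound was added after a 10 s baseline and read kinetically for 180 s; EC80 dopamine was then added and calcium flux followed another 180 s.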
D1 agonist: human D1 receptor agonism; P21728; HEK293 T-REx D1 cells, calcium flux, agonist mode; activation, % at 2 µM; 360,000 tested, 1% active
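Tetracycline-induced HEK293 TREx D1 cells, force-coupled to calcium signalling, were dye-loaded with a no-wash calcium kit. Compound was pin-added after a 10 s baseline. Fluorescence was read kinetically at 1 cycle/s for 180 s, with calcium rises flagged as agonism.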
TRHR enhancer: TRH receptor (human) allosteric enhancement; enhancement, % at 2 µM; AID 493056; TRHR cells, fluo-8 calcium fluorescence, EC20 TRH enhancement; 360,000 tested, 0.66% active; P34981; in the data active = enhancement above about 30%
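Enhancer read-out: after compound pinning and an initial kinetic agonist-mode read, an EC20 of TRH (10 nM final) was injected and fluo-8 calcium signal (Ex 480/Em 530) followed at 1 s/cycle for 100 cycles in TRHR-expressing cells.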
D1 potentiator: enhances dopamine response at the human D1 receptor; P21728; HEK293 TREx D1 cells, calcium flux, dopamine EC20 potentiation; potentiation, % at 10 µM; 360,000 tested, 0.036% active; in the data active = potentiation above about 30%
USP1 inh: USP1/UAF1 (human) deubiquitinase inhibition | recombinant USP1/UAF1, Ub-Rhodamine cleavage fluorescence | AID 743255 | Potency, µM (series often up to 57.1 µM), most hits filed as inhibitors | 390,000 tested, 0.23% active; active = well fitted inhibition curve with a large enough effect; inconclusive = small, poorly fitted or top-dose-only effect; inactive = no such curve, though single readings can be large or run the other way; note: nearly all actives have a fitted effect of over 60% in size
Target sequence (O94782 whole entry, looked up): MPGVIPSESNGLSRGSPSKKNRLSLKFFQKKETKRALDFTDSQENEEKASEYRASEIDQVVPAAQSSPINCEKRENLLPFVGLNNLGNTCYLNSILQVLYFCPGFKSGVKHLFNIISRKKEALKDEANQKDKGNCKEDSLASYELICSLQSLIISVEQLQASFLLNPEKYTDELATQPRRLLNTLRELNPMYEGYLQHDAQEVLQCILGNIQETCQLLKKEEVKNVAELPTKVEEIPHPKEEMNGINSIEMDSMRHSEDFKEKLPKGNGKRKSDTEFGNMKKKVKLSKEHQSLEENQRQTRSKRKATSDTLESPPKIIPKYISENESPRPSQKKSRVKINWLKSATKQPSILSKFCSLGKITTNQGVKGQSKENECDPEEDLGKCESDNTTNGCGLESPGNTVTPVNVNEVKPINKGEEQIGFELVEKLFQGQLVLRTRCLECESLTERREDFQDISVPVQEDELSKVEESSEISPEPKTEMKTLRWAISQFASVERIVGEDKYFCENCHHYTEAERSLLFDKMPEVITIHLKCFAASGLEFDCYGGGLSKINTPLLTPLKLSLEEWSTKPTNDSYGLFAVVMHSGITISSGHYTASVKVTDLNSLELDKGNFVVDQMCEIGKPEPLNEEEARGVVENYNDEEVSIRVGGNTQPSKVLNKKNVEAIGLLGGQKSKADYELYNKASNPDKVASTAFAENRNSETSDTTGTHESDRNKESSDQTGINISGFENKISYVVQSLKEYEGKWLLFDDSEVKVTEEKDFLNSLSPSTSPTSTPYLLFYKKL
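USP1/UAF1 complex (1 nM) preincubated 15 min at room temperature with compound, then Ub-Rho substrate (150 nM final) added. Kinetic fluorescence at 480/540 nm over 6 reads at 60 s intervals; 50 mM HEPES pH 7.8, 0.5 mM EDTA, 0.1 mg/ml BSA, 1 mM TCEP, 0.01% Tween-20.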
TRHR ag: TRH receptor (human) agonism; P34981; TRHR cells, calcium flux fluo-8, FDSS agonist mode; activation, % at 2 µM; 360,000 tested, 0.18% active; AID 493084
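Steps: seed TRHR cells overnight; add fluo-8 no-wash Ca dye, RT 30 min–1.5 h; record 10 s baseline; pin-transfer compounds; monitor fluorescence 1 cycle/s for the agonist window. Calcium increases flag candidate agonists.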
Of the large screens only hits and unclear results are named; the others gave an inactive call; ! = not confirmed by another sample. Hits are enriched below; roughly 4.4% of the tested compounds scored in any of these assays. Cut-off read from the data, not from the text of the source, unless noted: active = activation above about 30%; inactive = the rest.

COC(=O)c1ccc(Cn2nnc3sc4c(c3c2=O)CCCC4)cc1	none
O=C(CN1C(=O)NC2(CCCC2)C1=O)Nc1cc(Cl)ccc1N1CCCCC1	D1 agonist 42.2
Cc1ccc(S(=O)(=O)Nc2ccccc2C(=O)Nc2nc(-c3ccc(F)cc3)cs2)cc1	D1 antagonist -65
Cc1nnc(SCC(=O)N2CCN(c3ccccc3)CC2)n(N)c1=O	TRHR enhancer 38
Cc1cc(C(=O)CSc2cccc[n+]2[O-])c(C)n1-c1ccc(OC(F)F)cc1	D1 antagonist -40
O=C(CSc1nnc(CNc2cccc(Cl)c2)o1)OC1CCCCC1	none
CN(CC(=O)Nc1cccc(C(F)(F)F)c1)S(=O)(=O)c1ccc2[nH]c3c(c2c1)CCCC3	none
O=C(NCCN1C(=O)S/C(=C\c2ccc(Cl)c(Cl)c2)C1=O)c1cnccn1	none
COc1cc(O)c(C(CCN2CCCCC2)c2ccc(N(C)C)cc2)c(OC)c1 (configuration not stated)	D1 antagonist -34
COc1cc(OC)c2c(-c3ccccc3)cc(=O)oc2c1C(CC(=O)N1CCOCC1)c1ccc2c(c1)OCO2 (configuration not stated)	D1 antagonist -60
COC(=O)C1Cc2ccccc2CN1S(=O)(=O)c1ccc(F)cc1 (configuration not stated)	D1 antagonist -36.0
COc1cc(/C=C2/NC(=O)N(Cc3ccccc3F)C2=O)cc(OC)c1O	D1 antagonist -38
CC1(c2cccc(Br)c2)NC(=O)N(CC(=O)NC2CCCCC2)C1=O (configuration not stated)	D1 antagonist -34
CN(CC(=O)Nc1cccc(F)c1)C(=O)c1ccc(-n2cncn2)c([N+](=O)[O-])c1	D1 antagonist -40
CCOC(=O)c1ccccc1NC(=O)Cn1c(=O)n(-c2cccc(C)c2)c(=O)c2c1c1cc(C)ccc1n2C	none
COc1cccc2sc(Nc3nnc(-c4ccc(F)cc4)o3)nc12	USP1 inh inconclusive
COc1ccc(-c2csc(NS(=O)(=O)c3ccc([N+](=O)[O-])cc3)n2)cc1	D1 antagonist -31
COc1ccc(CN2CCN(C(=O)c3cccs3)CC2)c(OC)c1OC	D1 antagonist -34
CC(C)(C)C(=O)NC(NC(=O)C(C)(C)C)c1ccc([N+](=O)[O-])cc1	D1 antagonist -32
Cc1ccc(C(=O)NCC(=O)N2CCC(Cc3ccccc3)CC2)cc1	D1 antagonist -36
O=C(CSc1nnc(CNC(=O)c2ccccc2)o1)c1ccc(Cl)cc1	D1 antagonist -43
Cc1ccc(/C=C/C(=O)c2c(C)nc3ccccn23)cc1	D1 antagonist -71
O=C(COc1ccc(Cl)cc1)NCc1nnc(SCC(=O)NC2CCCCC2)o1	D1 antagonist -33
O=C(c1ccc(Cl)cc1)[C@@H]1[C@@H]2C(=O)N(c3ccc(Cl)cc3)C(=O)[C@@H]2C2c3ccccc3C=NN21 (some centres not stated)	D1 antagonist -35.0
O=C(CNC(=O)c1ccc(F)cc1)N/N=C/c1cc(Br)ccc1OC(=O)/C=C/c1ccco1	D1 antagonist -45
COc1ccc(C(=O)Nc2nnc(CC(=O)N/N=C/c3ccc(O)cc3O)s2)cc1	D1 agonist 45.5, TRHR ag 51.6 (no result: USP1 inh)
CCC(=O)N1c2ccccc2CC1C(=O)NCCc1ccccc1Cl (configuration not stated)	none
COc1ccc(OC)c(NC(=O)CN2C(=O)CC(C)Sc3ccccc32)c1 (configuration not stated)	none
COc1ccc2[nH]c3c(=O)n(CCCCC(=O)N4CCC(C(N)=O)CC4)c(=S)[nH]c3c2c1	D1 antagonist -35.6
Cc1ccc(NC(=O)c2c(C)oc3nc(C)nc(N4CCCC4)c23)c(C)c1	none
COc1ccc(C(CCN2CCOCC2)c2c(O)cc(OC)cc2OC)cc1 (configuration not stated)	none
CC1CCCCN1CCNC(=O)c1ccc2c(=O)n(CCc3ccccc3)c(=O)[nH]c2c1 (configuration not stated)	none (no result: D1 antagonist)
O=C(CNC(=O)c1ccccc1)OCc1cc(=O)n2nc(C3CC3)sc2n1	none
c1ccc(-c2nc(NCC3CCCO3)c3oc4ccccc4c3n2)cc1 (configuration not stated)	none
CC(C)CCNC(=O)c1cc(Sc2ccc(F)cc2F)nc2ccccc12	none
CCOCCCN(Cc1ccco1)S(=O)(=O)c1cc2c(cc1Cl)NC(=O)CO2	USP1 inh inconclusive
O=C(COC(=O)CSc1cc(Cl)ccc1Cl)Nc1ncc(C(F)(F)F)cc1Cl	D1 antagonist -32.4
COc1cccc(CNCCCSc2nnnn2C)c1	none
CC(C)NS(=O)(=O)c1ccc(OCC(=O)Nc2cccc(F)c2)cc1	TRHR enhancer 32
CC(C)(C)C(=O)Nc1ccc(Sc2ccc([N+](=O)[O-])cc2)cc1	D1 antagonist -34
C/C(=N\NC(=O)c1nnn(-c2nonc2N)c1-c1cccs1)c1ccc(O)cc1	none
CCN(CC)CC#CCC(O)(c1ccccc1)c1ccc(Br)cc1 (configuration not stated)	D1 antagonist -40, D1 agonist 32
O=C1CC(c2ccc(F)cc2)c2c(c3ccccc3[nH]c2=O)O1 (configuration not stated)	none
COc1ccc(N2CCN(c3ncnc4onc(C)c34)CC2)cc1	D1 antagonist -36
O=C(c1ccncc1)N(Cc1ccco1)Cc1cc2ccccc2[nH]c1=O	none
COc1ccc(-c2noc(CCCC(=O)NC3CCCCC3)n2)cc1	D1 antagonist -37
O=C(Nc1cccc(F)c1)c1ccc2c(c1)N(Cc1ccccc1)C(=O)c1ccccc1S2(=O)=O	none
COc1ccc(-c2nc(CS(=O)(=O)CC(=O)NC3CCC(C)CC3)c(C)o2)cc1 (configuration not stated)	D1 antagonist -33, D1 agonist 31
CC(=O)Oc1ccccc1-n1c(C)nc(=O)c(-c2ccccc2)c1C	D1 antagonist -39
O=C(Nc1cccc(Cl)c1)C1CCCN(c2nn3cc(-c4ccc(F)cc4)nc3s2)C1 (configuration not stated)	none
Cc1ccc(NC(=O)c2oc3c(c2C)-c2[nH]ncc2CC3)c(Cl)c1	D1 antagonist -43.4
O=C(Nc1nc(-c2cccs2)cs1)C1=COCCO1	D1 antagonist -81.7
COc1ccc(NC(=O)NCCN2CCN(c3cccc(Cl)c3)CC2)cc1	D1 antagonist -61.4
COc1ccccc1-c1c(C)nn2c(N3CCN(c4cccc(Cl)c4)CC3)cc(C)nc12	none
Cc1cc(C)c(-c2csc(NC(=O)C3=COCCO3)n2)c(C)c1	D1 antagonist -30.5
O=C(CSc1ncccn1)N/N=C/c1cccc(OC2CSC2)c1	D1 antagonist -36.5
O=C(Nc1ccc(F)c(Cl)c1)C1CCN(S(=O)(=O)c2ccc3c(c2)CCCN3C(=O)C2CCC2)CC1	none
CCc1ccc(Sc2cc(C(=O)NCc3ccccc3OC)c3ccccc3n2)cc1	none
COC(=O)c1sccc1S(=O)(=O)N1CCN(c2ccccc2OC)CC1	none

Screening results: PubChem, National Center for Advancing Translational Sciences (NCATS)
